Reference: PubChem BioAssay (NCATS)
Inconclusive results are not listed. Active and inactive are the calls of the source. The call rests on the fitted dose curve; in most records, active means well fitted curve in the direction sought with a large enough effect; inconclusive means small, poorly fitted or top-dose-only effect, or another doubt; inactive means no such curve, though single readings can be large; an effect the other way counts as inactive or inconclusive.

Legend:
[1] = biological target: Glutathione peroxidase 1 (Homo sapiens) (UniProt P07203); experiment: Primary qHTS Assay for Inhibitors of Recombinant Selenoprotein Glutathione Peroxidase 1 (GPX1) (AID 1845191); details: recombinant GPX1, GR-coupled NADPH fluorescence, 15 min; series mostly up to 27.7 µM; further: nearly all actives have a fitted effect of over 65% in size
Sequence of Glutathione peroxidase 1 (Homo sapiens) (P07203 whole entry, looked up): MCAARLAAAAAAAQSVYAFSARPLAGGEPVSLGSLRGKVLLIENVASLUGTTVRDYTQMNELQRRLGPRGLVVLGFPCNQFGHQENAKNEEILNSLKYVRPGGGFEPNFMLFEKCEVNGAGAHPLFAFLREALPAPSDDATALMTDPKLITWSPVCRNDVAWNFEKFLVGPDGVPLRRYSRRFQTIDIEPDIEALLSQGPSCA
Summary of the method: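 GPX1 10 nM, GR 100 nM, GSH 1 mM, NADPH 0.5 mM, CHP 0.5 mM (final). 30-min cpd preincubation, RT. Ex340/Em450 read t=0, t=15 min.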

[2] = biological target: Phospholipid hydroperoxide glutathione peroxidase GPX4 (Homo sapiens) (UniProt P36969); experiment: Primary qHTS Assay for Inhibitors of Recombinant Selenoprotein Glutathione Peroxidase 4 (GPX4) (AID 1845192); details: recombinant GPX4, GR-coupled NADPH fluorescence, 15 min; series mostly up to 27.8 µM; further: nearly all actives have a fitted effect of over 65% in size
Sequence of Phospholipid hydroperoxide glutathione peroxidase GPX4 (Homo sapiens) (P36969 whole entry, looked up): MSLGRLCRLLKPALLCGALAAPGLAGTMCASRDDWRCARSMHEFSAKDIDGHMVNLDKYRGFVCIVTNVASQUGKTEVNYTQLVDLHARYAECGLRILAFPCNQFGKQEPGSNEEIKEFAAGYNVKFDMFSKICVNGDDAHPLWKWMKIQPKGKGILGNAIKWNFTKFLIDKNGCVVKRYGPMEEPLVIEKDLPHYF
Summary of the method: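 qHTS, GR-coupled: GPX4 200 nM + cpd 30 min RT → GSH 1 mM, NADPH 0.5 mM, GR 100 nM → CHP 0.5 mM start; fluor 340/450 at t0 and t15 min; no-enzyme wells as control.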

[3] = biological target: Luciferin 4-monooxygenase (Photinus pyralis) (UniProt P08659); experiment: Primary firefly luciferase (FLuc) qHTS assay for identification of artifact compounds. (AID 1845220); details: purified firefly luciferase, luminescence, 5 min; series mostly up to 54.1 µM; further: nearly all actives have a fitted effect of over 60% in size
Summary of the method: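 qHTS, 15 min compound preincubation with substrate (10 uM luciferin, 10 uM ATP) at RT, then 10 nM FLuc; 5 min; luminescence; % inhibition vs no-enzyme/DMSO controls, 4-parameter Hill fit.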

[4] = Primary fluorescence-based thiol-reactive (MSTI) qHTS assay for identification of artifact compounds. (AID 1845221); details: MSTI thiol-reactivity probe, 1 h; series mostly up to 53.8 µM; further: nearly all actives have a fitted effect of over 65% in size; further: potency means the concentration at half of the fitted maximal effect
Summary of the method: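 Curve-fitted percent inhibition (4-parameter Hill) derived from fluorescence, Ex 525/Em 598 nm, scaled with Acetyl-MSTI and MSTI; 1 h incubation at room temperature.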

[5] = system: Nanoluciferase (engineered Oplophorus gracilirostris luciferase); experiment: Primary Nanoluciferase (NLuc) qHTS assay for identification of artifact compounds. (AID 1845222); details: NLuc-conditioned medium, Nano-Glo luminescence, 5 min; series mostly up to 54.1 µM; further: potency means the concentration at half of the fitted maximal effect
Summary of the method: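 Luminescence read-out of secreted NLuc in S16 cell conditioned medium (1:55); compounds tested with 15 min RT preincubation, then Nano-Glo substrate 1:100, 5 min. % inhibition vs no-enzyme and DMSO controls, 4-parameter Hill fit.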

[6] = Primary redox qHTS assay for identification of artifact compounds. (AID 1845223); details: Amplex Red/HRP redox cycling with DTT, fluorescence; series mostly up to 53.8 µM
Summary of the method: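 Redox-cycling detection via DTT (250 uM final) oxidation coupled to Amplex Red (25 uM)/HRP (250 mU/mL) in HBSS. 15 min preincubation plus 30 min after DTT, room temperature. Ex/Em 525/598 nm; 4-parameter Hill fit against DMSO and 10 uM DA3003.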

Measured: Potency

OC[C@H]1O[C@@H](O[C@H]2[C@H](O)[C@@H](CO)O[C@@H](OCc3ccccc3)[C@@H]2O[C@@H]2OC[C@](O)(CO)[C@H]2O)[C@H](O)[C@@H](O)[C@@H]1O
inactive: all assays above

COc1cc(C2CC(=O)Nc3c2cc(Br)c2ccccc32)cc(OC)c1OC (centres undefined)
inactive: all assays above

CC1(C)C(=O)N2c3ccccc3C(O)(CC(C(=O)O)n3cnc4ccccc4c3=O)C2N1O (centres undefined)
inactive: all assays above

NC(=O)C(O[C@@H]1O[C@H](CO[C@@H]2O[C@H](CO)[C@@H](O)[C@H](O)[C@H]2O)[C@@H](O)[C@H](O)[C@H]1O)c1ccccc1 (some centres undefined)
inactive: all assays above

COc1cc(CO)cc(OC)c1O[C@@H]1O[C@H](CO)[C@@H](O)[C@H](O)[C@H]1O
inactive: all assays above

Cc1ccc(-c2c(-c3nn(C)c4ncnc(N5CCC(N6CCCCC6)C5)c34)cnn2C)cc1 (centres undefined)
inactive: all assays above

CC(=O)NC1C(OC2CCC3(C)C(CCC4(C)C3CC=C3C5CC(C)(C)CCC5(C(=O)O)C(O)CC34C)C2(C)C)OC(CO)C(O)C1O (centres undefined)
inactive: all assays above

Cc1ccc(C)c(S(=O)(=O)n2cnc3ccccc32)c1
inactive: all assays above

CC(C)C1C(OC(=O)/C=C/c2ccccc2)CC2(C)OC2CCC2(C)OC2C1O (centres undefined)
inactive: all assays above

O=C(O)CC1CCC(c2ccc(NC(=O)c3nnc(Nc4ccc(F)c(F)c4)o3)cc2)CC1 (centres undefined)
inactive: all assays above

CC1=C2CC(C)(C)CC2C(O)C2=C(C1)C(=O)OC2O (centres undefined)
inactive: all assays above

COc1cc(/C=C/C(=O)O[C@H]2[C@H](O)[C@@H](CO)O[C@@]2(CO)O[C@H]2O[C@H](CO)[C@@H](O)[C@H](O)[C@H]2O)cc(OC)c1O
inactive: all assays above

CC(C)c1ccc2c(c1)[C@H](O)CC1[C@@](C)(C(=O)O)CCC[C@]21C (some centres undefined)
inactive: all assays above

Cc1ccccc1NC(=O)Nc1ccc(CN2C(=O)N([C@@H](CC(C)C)C(=O)N[C@@H](CC(=O)O)c3ccccc3)C(=O)C2(C)C)cc1
inactive: all assays above

C[C@@H]1[C@H](O)[C@@H]2OC(=O)C3=C2[C@H](CCC3)[C@@]12C[C@@H](c1ccoc1)OC2=O
inactive: all assays above

Cc1cn(C[C@H](N)C(=O)O)c(=O)n(Cc2ccsc2C(=O)O)c1=O
inactive: all assays above

CC1(C)[C@@H]2CC=C(CO[C@@H]3O[C@H](CO[C@@H]4OC[C@H](O)[C@H](O)[C@H]4O)[C@@H](O)[C@H](O)[C@H]3O)[C@H]1C2
inactive: all assays above

O=C(Cc1ccc(Cl)cc1)Nc1cnccc1C(=O)O
active: [5] 9.53 µM
inactive: all other assays above

COc1cc(C2Oc3c(OC)cc(CCCO)cc3C2CO)ccc1O (centres undefined)
active: [4] 13.1 µM
inactive: all other assays above

C=CCC/C=C/C#CCCCCCCCC[C@H]1C(=O)O[C@H](C)[C@@H]1O
inactive: all assays above

COc1ccc(C2OCC3C(c4cc(OC)c5c(c4)OCO5)OCC23)cc1OC (centres undefined)
inactive: all assays above

C=C1[C@H]2CCC3[C@]4(C)CCC[C@@](C)(C(=O)O)C4CC[C@]3(C2)[C@H]1OC(C)=O (some centres undefined)
inactive: all assays above

C[C@@H]1O[C@@H](O[C@H]2[C@@H]3C=CO[C@@H](O[C@@H]4O[C@H](CO)[C@@H](O)[C@H](O)[C@H]4O)[C@@H]3[C@@]3(CO)O[C@@H]23)[C@H](OC(=O)/C=C/c2ccc(O)cc2)[C@H](O)[C@H]1O
active: [4] 3.54 µM
inactive: all other assays above

CC1CCC2(NC1)OC1C(O)C3C4CCC5CC(O[C@@H]6O[C@H](CO)[C@@H](O)[C@H](O)[C@H]6O[C@@H]6O[C@@H](C)[C@H](O)[C@@H](O)[C@H]6O)CCC5(C)C4CCC3(C)C1C2C (some centres undefined)
inactive: all assays above

O=C(O)CCc1c(C(=O)O)[nH]c2cc(Cl)cc(Cl)c12
inactive: all assays above

COc1ccc(NC(=O)c2ccc(-c3ccc(C(N)=O)cc3C)cc2)cc1N1CCN(C)CC1
not listed: [5]
inactive: all other assays above

O=C(Cn1c2ccccc2c2nc3n(c(=O)c21)CCS3)N1CCCC1
not listed: [5]
inactive: all other assays above

OCC1OC(Oc2cc(O)cc(/C=C/c3ccc(OC4OC(CO)C(O)C(O)C4O)cc3O)c2)C(O)C(O)C1O (centres undefined)
inactive: all assays above

C[C@]12CC/C(=N\OCC(=O)O)C=C1CC[C@@H]1[C@@H]2[C@@H](O)C[C@@]2(C)[C@H]1CC[C@]2(O)C(=O)CO
inactive: all assays above

CN1CCN(c2nc(-c3ccc(C(=O)NC4(C(=O)NCC#N)CCCCC4)cc3)cs2)CC1
inactive: all assays above

C=C(C)[C@@H]1CC[C@]2(C(=O)O)CC[C@]3(C)[C@H](CCC4[C@@]5(C)CCC(=O)C(C)(C)C5C(O)C[C@]43C)C12 (some centres undefined)
inactive: all assays above

CC(C)CC[C@@H](O)[C@](C)(O)[C@H]1CC[C@@]2(O)C3=CC(=O)[C@@H]4C[C@@H](O)[C@@H](O)C[C@]4(C)[C@H]3CC[C@]12C
inactive: all assays above

C=C1[C@@H]2CC[C@@]3(C)[C@H](c4ccoc4)OC(=O)C[C@]13O[C@H]1CC(=O)C(C)(C)[C@H](C(O)C(=O)OC)[C@]12C (some centres undefined)
not listed: [5]
inactive: all other assays above

Cc1cc(-c2nncc3c(C(C)(C)C)c(OCc4ncnn4C)nn23)no1
inactive: all assays above

Cc1c(F)cc(C(=O)NC2CC2)cc1-c1ccc(C(=O)NCC(C)(C)C)cn1
not listed: [5]
inactive: all other assays above

C/C=C/C=C/C=C/C(=O)N(C)C(C(=O)NC(C)C(=O)N1CCCC1C(N)=O)C(C)C (centres undefined)
inactive: [1] | [2] | [3] | [5]

COc1c(C)c(OCC=C(C)C)cc2c1CNC2=O
inactive: all assays above

Cc1ncc(Cl)cc1NCc1ccc(C(=O)NC(CC2CCCC2)C(=O)NC2CC2)s1 (centres undefined)
inactive: all assays above

O=C(/C=C/c1ccc(O)cc1)O[C@H]1[C@H](OC2CCCCC2O)O[C@H](CO)[C@@H](O)[C@@H]1O (some centres undefined)
active: [4] 4.12 µM
inactive: all other assays above

CC(C(=O)Nc1cc(C#N)ccc1CCCC(=O)O)c1ccc(F)c2ccccc12 (centres undefined)
not listed: [5]
inactive: all other assays above

CNc1nc(Nc2cn(C(C)(C)C#N)nc2C)ncc1C(F)(F)F
inactive: all assays above
